# Measurements reported in PMC11006913.
# Experiments:
# Test in all cases: PBM; 200 nM protein, PBS
# Conditions in all cases: dsDNA, one strand shown
# HOXB4 [1] = target: HOXB4 (Homo sapiens, UniProt P17483 148-234)
# HOXB4 [2] = target: HOXB4 (Homo sapiens, UniProt P17483 148-234, V174I)
# HOXB6 [3] = target: HOXB6 (Homo sapiens, UniProt P17509 132-218, K202E)
# HOXB6 [4] = target: HOXB6 (Homo sapiens, UniProt P17509 132-218)
# VAX1 [5] = target: VAX1 (Homo sapiens, UniProt Q5SQQ9 86-172)
# VAX1 [6] = target: VAX1 (Homo sapiens, UniProt Q5SQQ9 86-172, T142I)
# VAX1 [7] = target: VAX1 (Homo sapiens, UniProt Q5SQQ9 86-172, K157R)
# HOXA2 [8] = target: HOXA2 (Homo sapiens, UniProt O43364 129-215, R185T)
# HOXA2 [9] = target: HOXA2 (Homo sapiens, UniProt O43364 129-215, R185K)
# HOXA2 [10] = target: HOXA2 (Homo sapiens, UniProt O43364 129-215, Y150S)
# HOXA2 [11] = target: HOXA2 (Homo sapiens, UniProt O43364 129-215)
# HOXA4 = HOXA4 (Homo sapiens, UniProt Q00056 201-287, R217L)
# HOXA7 [12] = target: HOXA7 (Homo sapiens, UniProt P31268 116-202)
# HOXA7 [13] = target: HOXA7 (Homo sapiens, UniProt P31268 116-202, W177C)
# Sequence of HOXA7 (Homo sapiens, UniProt P31268 116-202, W177C) (P31268 116-202 W177C): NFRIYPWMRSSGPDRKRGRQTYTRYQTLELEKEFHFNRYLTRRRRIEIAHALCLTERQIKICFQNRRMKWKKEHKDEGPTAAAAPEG
# Sequence of HOXB6 (Homo sapiens, UniProt P17509 132-218, K202E) (P17509 132-218 K202E): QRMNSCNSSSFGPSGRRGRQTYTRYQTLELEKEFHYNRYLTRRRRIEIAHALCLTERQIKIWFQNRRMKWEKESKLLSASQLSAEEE
# Sequence of HOXB6 (Homo sapiens, UniProt P17509 132-218) (P17509 132-218): as the sequence (P17509 132-218 K202E) above, with E71K counted along it
# Sequence of HOXB4 (Homo sapiens, UniProt P17483 148-234, V174I) (P17483 148-234 V174I): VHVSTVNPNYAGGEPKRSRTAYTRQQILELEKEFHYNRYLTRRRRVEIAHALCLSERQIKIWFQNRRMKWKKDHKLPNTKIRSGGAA
# Sequence of HOXB4 (Homo sapiens, UniProt P17483 148-234) (P17483 148-234): as the sequence (P17483 148-234 V174I) above, with I27V counted along it
# Sequence of HOXA2 (Homo sapiens, UniProt O43364 129-215, Y150S) (O43364 129-215 Y150S): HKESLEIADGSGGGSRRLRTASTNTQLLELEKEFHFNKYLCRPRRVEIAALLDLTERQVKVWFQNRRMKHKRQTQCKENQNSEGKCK
# Sequence of VAX1 (Homo sapiens, UniProt Q5SQQ9 86-172) (Q5SQQ9 86-172): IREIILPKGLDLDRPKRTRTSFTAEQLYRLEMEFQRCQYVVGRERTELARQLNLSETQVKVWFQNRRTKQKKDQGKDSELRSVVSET
# Sequence of VAX1 (Homo sapiens, UniProt Q5SQQ9 86-172, K157R) (Q5SQQ9 86-172 K157R): as the sequence (Q5SQQ9 86-172) above, with K72R counted along it
# Sequence of HOXA2 (Homo sapiens, UniProt O43364 129-215, R185K) (O43364 129-215 R185K): as the sequence (O43364 129-215 Y150S) above, with S22Y, R57K counted along it
# Sequence of HOXA2 (Homo sapiens, UniProt O43364 129-215, R185T) (O43364 129-215 R185T): as the sequence (O43364 129-215 Y150S) above, with S22Y, R57T counted along it
# Sequence of HOXA2 (Homo sapiens, UniProt O43364 129-215) (O43364 129-215): as the sequence (O43364 129-215 Y150S) above, with S22Y counted along it
# Sequence of VAX1 (Homo sapiens, UniProt Q5SQQ9 86-172, T142I) (Q5SQQ9 86-172 T142I): as the sequence (Q5SQQ9 86-172) above, with T57I counted along it
# Sequence of HOXA4 (Q00056 201-287 R217L): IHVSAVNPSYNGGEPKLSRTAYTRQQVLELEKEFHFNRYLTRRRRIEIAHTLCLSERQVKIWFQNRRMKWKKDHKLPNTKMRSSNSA
# Sequence of HOXA7 (Homo sapiens, UniProt P31268 116-202) (P31268 116-202): as the sequence (P31268 116-202 W177C) above, with C62W counted along it
sequence,measurement,setting,value
AGACCAGC,binding signal,HOXB4 [1],"7.43 upbm affinity estimate (log intensity, higher = more binding, comparable within an allelic series)"
same,binding signal,HOXB4 [2],"7.5 upbm affinity estimate (log intensity, higher = more binding, comparable within an allelic series)"
CGGTCACG,binding signal,HOXB4 [1],"7.89 upbm affinity estimate (log intensity, higher = more binding, comparable within an allelic series)"
same,binding signal,HOXB4 [2],"7.75 upbm affinity estimate (log intensity, higher = more binding, comparable within an allelic series)"
CGCTGGCC,binding signal,HOXB4 [1],"7.45 upbm affinity estimate (log intensity, higher = more binding, comparable within an allelic series)"
same,binding signal,HOXB4 [2],"7.53 upbm affinity estimate (log intensity, higher = more binding, comparable within an allelic series)"
CCTGTGGA,binding signal,HOXB4 [1],"7.33 upbm affinity estimate (log intensity, higher = more binding, comparable within an allelic series)"
same,binding signal,HOXB4 [2],"7.56 upbm affinity estimate (log intensity, higher = more binding, comparable within an allelic series)"
AGGCGCGC,binding signal,HOXB4 [1],"7.53 upbm affinity estimate (log intensity, higher = more binding, comparable within an allelic series)"
same,binding signal,HOXB6 [3],"9.19 upbm affinity estimate (log intensity, higher = more binding, comparable within an allelic series)"
same,binding signal,HOXB4 [2],"7.6 upbm affinity estimate (log intensity, higher = more binding, comparable within an allelic series)"
same,binding signal,HOXB6 [4],"8.96 upbm affinity estimate (log intensity, higher = more binding, comparable within an allelic series)"
GCAGGGCC,binding signal,HOXB4 [1],"7.4 upbm affinity estimate (log intensity, higher = more binding, comparable within an allelic series)"
same,binding signal,HOXB4 [2],"7.46 upbm affinity estimate (log intensity, higher = more binding, comparable within an allelic series)"
same,binding signal,VAX1 [5],"6.92 upbm affinity estimate (log intensity, higher = more binding, comparable within an allelic series)"
same,binding signal,VAX1 [6],"7 upbm affinity estimate (log intensity, higher = more binding, comparable within an allelic series)"
same,binding signal,VAX1 [7],"6.86 upbm affinity estimate (log intensity, higher = more binding, comparable within an allelic series)"
GACCGTGC,binding signal,HOXB4 [1],"7.54 upbm affinity estimate (log intensity, higher = more binding, comparable within an allelic series)"
same,binding signal,HOXB4 [2],"7.53 upbm affinity estimate (log intensity, higher = more binding, comparable within an allelic series)"
AATAGCCA,binding signal,HOXB4 [1],"10.2 upbm affinity estimate (log intensity, higher = more binding, comparable within an allelic series)"
same,binding signal,HOXB4 [2],"10.3 upbm affinity estimate (log intensity, higher = more binding, comparable within an allelic series)"
CGGGGGGA,binding signal,HOXB4 [1],"7.79 upbm affinity estimate (log intensity, higher = more binding, comparable within an allelic series)"
same,binding signal,HOXA2 [8],"7.04 upbm affinity estimate (log intensity, higher = more binding, comparable within an allelic series)"
same,binding signal,HOXB4 [2],"7.87 upbm affinity estimate (log intensity, higher = more binding, comparable within an allelic series)"
same,binding signal,HOXA2 [9],"10.1 upbm affinity estimate (log intensity, higher = more binding, comparable within an allelic series)"
same,binding signal,HOXA2 [10],"10.3 upbm affinity estimate (log intensity, higher = more binding, comparable within an allelic series)"
same,binding signal,HOXA2 [11],"7.09 upbm affinity estimate (log intensity, higher = more binding, comparable within an allelic series)"
GTCGATGA,binding signal,HOXB4 [1],"9.83 upbm affinity estimate (log intensity, higher = more binding, comparable within an allelic series)"
same,binding signal,HOXB4 [2],"9.24 upbm affinity estimate (log intensity, higher = more binding, comparable within an allelic series)"
CAGGCACG,binding signal,HOXB4 [1],"7.26 upbm affinity estimate (log intensity, higher = more binding, comparable within an allelic series)"
same,binding signal,HOXB4 [2],"7.43 upbm affinity estimate (log intensity, higher = more binding, comparable within an allelic series)"
AATGATTA,binding signal,HOXB4 [1],"13.1 upbm affinity estimate (log intensity, higher = more binding, comparable within an allelic series)"
same,binding signal,HOXA4,"12 upbm affinity estimate (log intensity, higher = more binding, comparable within an allelic series)"
same,binding signal,HOXB4 [2],"13.8 upbm affinity estimate (log intensity, higher = more binding, comparable within an allelic series)"
ATTGATCC,binding signal,HOXB4 [1],"10.1 upbm affinity estimate (log intensity, higher = more binding, comparable within an allelic series)"
same,binding signal,HOXB4 [2],"10 upbm affinity estimate (log intensity, higher = more binding, comparable within an allelic series)"
CTGGAGCC,binding signal,HOXB4 [1],"7.25 upbm affinity estimate (log intensity, higher = more binding, comparable within an allelic series)"
same,binding signal,HOXB4 [2],"7.29 upbm affinity estimate (log intensity, higher = more binding, comparable within an allelic series)"
same,binding signal,VAX1 [5],"6.85 upbm affinity estimate (log intensity, higher = more binding, comparable within an allelic series)"
same,binding signal,VAX1 [6],"6.94 upbm affinity estimate (log intensity, higher = more binding, comparable within an allelic series)"
same,binding signal,VAX1 [7],"6.67 upbm affinity estimate (log intensity, higher = more binding, comparable within an allelic series)"
CACGTGGG,binding signal,HOXB4 [1],"7.46 upbm affinity estimate (log intensity, higher = more binding, comparable within an allelic series)"
same,binding signal,HOXB4 [2],"7.46 upbm affinity estimate (log intensity, higher = more binding, comparable within an allelic series)"
ATCTCTTA,binding signal,HOXB4 [1],"9.96 upbm affinity estimate (log intensity, higher = more binding, comparable within an allelic series)"
same,binding signal,HOXB4 [2],"9.9 upbm affinity estimate (log intensity, higher = more binding, comparable within an allelic series)"
GTGATGGA,binding signal,HOXB4 [1],"9.37 upbm affinity estimate (log intensity, higher = more binding, comparable within an allelic series)"
same,binding signal,HOXB4 [2],"9.3 upbm affinity estimate (log intensity, higher = more binding, comparable within an allelic series)"
CCCGCGGG,binding signal,HOXB4 [1],"8.38 upbm affinity estimate (log intensity, higher = more binding, comparable within an allelic series)"
same,binding signal,HOXA2 [8],"7.19 upbm affinity estimate (log intensity, higher = more binding, comparable within an allelic series)"
same,binding signal,HOXB4 [2],"7.82 upbm affinity estimate (log intensity, higher = more binding, comparable within an allelic series)"
same,binding signal,HOXA2 [9],"10.4 upbm affinity estimate (log intensity, higher = more binding, comparable within an allelic series)"
same,binding signal,HOXA2 [10],"10.4 upbm affinity estimate (log intensity, higher = more binding, comparable within an allelic series)"
same,binding signal,HOXA2 [11],"7.26 upbm affinity estimate (log intensity, higher = more binding, comparable within an allelic series)"
GAACATAA,binding signal,HOXB4 [1],"10.5 upbm affinity estimate (log intensity, higher = more binding, comparable within an allelic series)"
same,binding signal,HOXB4 [2],"10.7 upbm affinity estimate (log intensity, higher = more binding, comparable within an allelic series)"
CCGGGTTC,binding signal,HOXB4 [1],"7.62 upbm affinity estimate (log intensity, higher = more binding, comparable within an allelic series)"
same,binding signal,HOXB4 [2],"7.65 upbm affinity estimate (log intensity, higher = more binding, comparable within an allelic series)"
CAGGCGCG,binding signal,HOXB4 [1],"7.35 upbm affinity estimate (log intensity, higher = more binding, comparable within an allelic series)"
same,binding signal,HOXB6 [3],"9.01 upbm affinity estimate (log intensity, higher = more binding, comparable within an allelic series)"
same,binding signal,HOXB4 [2],"7.45 upbm affinity estimate (log intensity, higher = more binding, comparable within an allelic series)"
same,binding signal,HOXB6 [4],"8.9 upbm affinity estimate (log intensity, higher = more binding, comparable within an allelic series)"
ACCCCCGT,binding signal,HOXB4 [1],"7.65 upbm affinity estimate (log intensity, higher = more binding, comparable within an allelic series)"
same,binding signal,HOXB6 [3],"8.84 upbm affinity estimate (log intensity, higher = more binding, comparable within an allelic series)"
same,binding signal,HOXB4 [2],"7.64 upbm affinity estimate (log intensity, higher = more binding, comparable within an allelic series)"
same,binding signal,HOXB6 [4],"8.76 upbm affinity estimate (log intensity, higher = more binding, comparable within an allelic series)"
AAGCCAAT,binding signal,HOXB4 [1],"10.3 upbm affinity estimate (log intensity, higher = more binding, comparable within an allelic series)"
same,binding signal,HOXB4 [2],"10.6 upbm affinity estimate (log intensity, higher = more binding, comparable within an allelic series)"
CGGGACCA,binding signal,HOXB4 [1],"7.51 upbm affinity estimate (log intensity, higher = more binding, comparable within an allelic series)"
same,binding signal,HOXB4 [2],"7.58 upbm affinity estimate (log intensity, higher = more binding, comparable within an allelic series)"
CCCCCGTA,binding signal,HOXB4 [1],"7.91 upbm affinity estimate (log intensity, higher = more binding, comparable within an allelic series)"
same,binding signal,HOXB4 [2],"7.84 upbm affinity estimate (log intensity, higher = more binding, comparable within an allelic series)"
ATAAAGTA,binding signal,HOXB4 [1],"10.5 upbm affinity estimate (log intensity, higher = more binding, comparable within an allelic series)"
same,binding signal,HOXB4 [2],"10.6 upbm affinity estimate (log intensity, higher = more binding, comparable within an allelic series)"
CCAACGGA,binding signal,HOXB4 [1],"7.78 upbm affinity estimate (log intensity, higher = more binding, comparable within an allelic series)"
same,binding signal,HOXB4 [2],"7.67 upbm affinity estimate (log intensity, higher = more binding, comparable within an allelic series)"
CCAGCTCG,binding signal,HOXB4 [1],"7.72 upbm affinity estimate (log intensity, higher = more binding, comparable within an allelic series)"
same,binding signal,HOXB4 [2],"7.66 upbm affinity estimate (log intensity, higher = more binding, comparable within an allelic series)"
GAGCCGGC,binding signal,HOXB4 [1],"7.56 upbm affinity estimate (log intensity, higher = more binding, comparable within an allelic series)"
same,binding signal,HOXB4 [2],"7.62 upbm affinity estimate (log intensity, higher = more binding, comparable within an allelic series)"
CGCCGTGC,binding signal,HOXB4 [1],"7.83 upbm affinity estimate (log intensity, higher = more binding, comparable within an allelic series)"
same,binding signal,HOXB4 [2],"7.83 upbm affinity estimate (log intensity, higher = more binding, comparable within an allelic series)"
CAGGGTCC,binding signal,HOXB4 [1],"7.33 upbm affinity estimate (log intensity, higher = more binding, comparable within an allelic series)"
same,binding signal,HOXB4 [2],"7.37 upbm affinity estimate (log intensity, higher = more binding, comparable within an allelic series)"
GAGCTGCA,binding signal,HOXB4 [1],"7.7 upbm affinity estimate (log intensity, higher = more binding, comparable within an allelic series)"
same,binding signal,HOXB4 [2],"7.45 upbm affinity estimate (log intensity, higher = more binding, comparable within an allelic series)"
AGCCGCGG,binding signal,HOXB4 [1],"7.58 upbm affinity estimate (log intensity, higher = more binding, comparable within an allelic series)"
same,binding signal,HOXB4 [2],"7.46 upbm affinity estimate (log intensity, higher = more binding, comparable within an allelic series)"
CCGTTATC,binding signal,HOXB4 [1],"9.78 upbm affinity estimate (log intensity, higher = more binding, comparable within an allelic series)"
same,binding signal,HOXB4 [2],"9.74 upbm affinity estimate (log intensity, higher = more binding, comparable within an allelic series)"
ACCGTGCC,binding signal,HOXB4 [1],"7.42 upbm affinity estimate (log intensity, higher = more binding, comparable within an allelic series)"
same,binding signal,HOXA7 [12],"8.5 upbm affinity estimate (log intensity, higher = more binding, comparable within an allelic series)"
same,binding signal,HOXB4 [2],"7.71 upbm affinity estimate (log intensity, higher = more binding, comparable within an allelic series)"
same,binding signal,HOXA7 [13],"8.5 upbm affinity estimate (log intensity, higher = more binding, comparable within an allelic series)"
CCTGGAAG,binding signal,HOXB4 [1],"7.71 upbm affinity estimate (log intensity, higher = more binding, comparable within an allelic series)"
same,binding signal,HOXB4 [2],"7.54 upbm affinity estimate (log intensity, higher = more binding, comparable within an allelic series)"
ACGTGGCG,binding signal,HOXB4 [1],"7.5 upbm affinity estimate (log intensity, higher = more binding, comparable within an allelic series)"
same,binding signal,HOXB4 [2],"7.6 upbm affinity estimate (log intensity, higher = more binding, comparable within an allelic series)"
AATGGTCA,binding signal,HOXB4 [1],"10.4 upbm affinity estimate (log intensity, higher = more binding, comparable within an allelic series)"
same,binding signal,HOXB4 [2],"10.5 upbm affinity estimate (log intensity, higher = more binding, comparable within an allelic series)"
CGAATCTC,binding signal,HOXB4 [1],"7.71 upbm affinity estimate (log intensity, higher = more binding, comparable within an allelic series)"
same,binding signal,HOXB4 [2],"7.74 upbm affinity estimate (log intensity, higher = more binding, comparable within an allelic series)"
ATCTATAA,binding signal,HOXB4 [1],"11 upbm affinity estimate (log intensity, higher = more binding, comparable within an allelic series)"
same,binding signal,HOXB4 [2],"11.1 upbm affinity estimate (log intensity, higher = more binding, comparable within an allelic series)"
